Bioassay records (PubChem)
Compounds with a hit are over-represented: about 0.37% of the library has one in this group of screens.
HRas wt GTP bind: changes GTP binding to wildtype human HRas. P01112. GST-Ras wt beads, Bodipy-FL-GTP binding, flow cytometry; actives lie on both sides. GTP binding activity, % at 10 µM. 0.14% of 190,000 active. AID 759;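 active means GTP binding activity at least 20% away from the 100% baseline, either lowered as inhibitor or raised as activator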
Target sequence (P01112 whole entry, looked up): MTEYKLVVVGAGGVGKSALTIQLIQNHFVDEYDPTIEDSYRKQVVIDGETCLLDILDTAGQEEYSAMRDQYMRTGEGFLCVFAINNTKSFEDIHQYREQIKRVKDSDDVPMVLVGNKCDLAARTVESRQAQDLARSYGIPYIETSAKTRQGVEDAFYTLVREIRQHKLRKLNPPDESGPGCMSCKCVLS
Rab2A wt mod: changes GTP binding to wildtype dog Rab2A, up or down | GST-Rab2 wt beads, Bodipy-GTP binding, flow cytometry | GTP binding activity, % at 10 µM | 0.19% of 190,000 active;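 active means GTP binding activity at least 20 points away from 100%, either lowered or raised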
Rac1 mut GTP: modulators of GTP binding to human Rac1 activated mutant; 0.11% of 190,000 active; P63000; percent activity (GTP binding), % at 10 µM; AID 764; GST-Rac1 activated beads, fluorescent GTP binding, flow cytometry; actives lie on both sides; 100% means binding = to untreated wells;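 active means GTP binding at least 20 percentage points away from the 100% baseline, in either direction, so actives lie on both sides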
Rac1 wt modul: modulators of human Rac1 wildtype GTP binding; P63000; 0.27% of 190,000 active; AID 757; GST-Rac1 beads, fluorescent GTP binding, flow cytometry; actives lie on both sides; 0 = cold GTP competed, 100 = untreated; GTP binding activity (% of control), % at 10 µM;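 active means GTP binding activity at least 20 points away from the 100% control level, either lower or higher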
Rab7 wt GTP bind: modulators of GTP binding to dog Rab7 wildtype GTPase; GST-Rab7 beads, fluorescent GTP binding, flow cytometry; actives lie on both sides; untreated = 100%, excess cold GTP = 0%; GTP binding activity (percent of control), % at 10 µM; 0.055% of 190,000 active;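 active means fluorescent GTP binding to Rab7 beads changed by at least 20 points from the 100% baseline, either direction, mostly lower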;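 further: median green fluorescence of bound Bodipy-FL-GTP per Rab7 bead population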
Cdc42 wt: human Cdc42 wildtype GTP binding change, either direction; GST-Cdc42 beads, Bodipy-GTP binding, flow cytometry; actives lie on both sides; percent activity (GTP binding), % at 10 µM; 0.2% of 190,000 active;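 active means percent activity GTP binding at least 20 points away from the 100% baseline, either down as inhibitor or up as activator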;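 further: median bead fluorescence of bound Bodipy-FL-GTP at 100 nM; below 100% means less GTP binding so inhibitor and above means activator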
Target sequence (P60953 whole entry, looked up): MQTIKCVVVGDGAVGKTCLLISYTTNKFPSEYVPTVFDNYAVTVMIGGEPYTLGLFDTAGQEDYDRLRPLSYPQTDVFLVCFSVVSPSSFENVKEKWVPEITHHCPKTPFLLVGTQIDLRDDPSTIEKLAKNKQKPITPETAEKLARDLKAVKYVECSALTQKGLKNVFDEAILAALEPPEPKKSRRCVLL
Numbers stand for hits; [ ] = dose if it differs, or a comment.

For Cc1ccc(COc2ccsc2C(=O)O)cc1 the results were HRas wt GTP bind inactive, Rab2A wt mod inactive, Rac1 mut GTP inactive, Rac1 wt modul inactive, Rab7 wt GTP bind inactive and Cdc42 wt 120[activator].
`CCn1cc(CNC(=S)Nc2cccc3ccccc23)cn1` gave HRas wt GTP bind inactive, Rab2A wt mod inactive, Rac1 mut GTP inactive, Rac1 wt modul inactive, Rab7 wt GTP bind inactive and Cdc42 wt inactive.
For COc1cccc(-n2nnnc2S(C)(=O)=O)c1 the results were HRas wt GTP bind inactive, Rab2A wt mod inactive, Rac1 mut GTP 70, Rac1 wt modul inactive, Rab7 wt GTP bind inactive and Cdc42 wt 72.
For O=C(COC(=O)/C=C/c1cccs1)Nc1ccc2ccccc2c1 the results were HRas wt GTP bind inactive, Rab2A wt mod 76, Rac1 mut GTP 76, Rac1 wt modul 74, Rab7 wt GTP bind inactive and Cdc42 wt 73.
For COc1ccc(C(=O)OCC(=O)Nc2nc3c(F)c(F)c(F)cc3s2)cc1OC the results were HRas wt GTP bind inactive, Rab2A wt mod inactive, Rac1 mut GTP inactive, Rac1 wt modul inactive, Rab7 wt GTP bind inactive and Cdc42 wt inactive.
Screening CC1CCCN(c2ccc3nc4ccccc4c(=O)n3n2)C1 (stereo unspecified) returned HRas wt GTP bind inactive, Rab2A wt mod inactive, Rac1 mut GTP inactive, Rac1 wt modul 78, Rab7 wt GTP bind inactive and Cdc42 wt inactive.
Screening Cc1nc(-c2cnn(-c3ccccc3)c2)c2cc(C)oc2n1 returned HRas wt GTP bind 72, Rab2A wt mod 75, Rac1 mut GTP 79, Rac1 wt modul 77, Rab7 wt GTP bind inactive and Cdc42 wt 70.
For CCOC(=O)C(C(=O)OCC)c1cc(Br)c2noc3c2c1C(=O)c1ccccc1-3 the results were HRas wt GTP bind inactive, Rab2A wt mod inactive, Rac1 mut GTP inactive, Rac1 wt modul inactive, Rab7 wt GTP bind inactive and Cdc42 wt inactive.
Screening Cc1cc(NCc2ccccn2)n2c(nc3ccccc32)c1C#N returned HRas wt GTP bind 75, Rab2A wt mod 70, Rac1 mut GTP inactive, Rac1 wt modul 66, Rab7 wt GTP bind 78 and Cdc42 wt 72.
For COc1cc(/C=C2/SC(=Nc3ccc(O)cc3)NC2=O)cc(OC)c1O the results were HRas wt GTP bind 74, Rab2A wt mod 70, Rac1 mut GTP 79, Rac1 wt modul 59, Rab7 wt GTP bind inactive and Cdc42 wt 69.
Screening CCC(=O)c1ccc(OCC(=O)O)c(OC)c1 returned HRas wt GTP bind inactive, Rab2A wt mod inactive, Rac1 mut GTP inactive, Rac1 wt modul 122[activator], Rab7 wt GTP bind inactive and Cdc42 wt inactive.
For O=C(C#Cc1ccccc1)c1ccc([N+](=O)[O-])cc1 the results were HRas wt GTP bind inactive, Rab2A wt mod inactive, Rac1 mut GTP 77, Rac1 wt modul inactive, Rab7 wt GTP bind inactive and Cdc42 wt inactive.
Screening CC(OC(=O)C1CC1)C(=O)Nc1cc(C(F)(F)F)ccc1Cl (stereo unspecified) returned HRas wt GTP bind inactive, Rab2A wt mod inactive, Rac1 mut GTP inactive, Rac1 wt modul inactive, Rab7 wt GTP bind inactive and Cdc42 wt inactive.
COc1ccc(-n2c(C)cc(C(=O)Cn3nc(C(=O)O)c4ccccc4c3=O)c2C)cc1 was read as HRas wt GTP bind inactive, Rab2A wt mod inactive, Rac1 mut GTP inactive, Rac1 wt modul inactive, Rab7 wt GTP bind inactive and Cdc42 wt inactive.
`O=C(Cn1c2[n+](c3ccccc31)CC(O)CS2)c1ccccc1` (stereo unspecified) gave HRas wt GTP bind inactive, Rab2A wt mod inactive, Rac1 mut GTP inactive, Rac1 wt modul inactive, Rab7 wt GTP bind inactive and Cdc42 wt inactive.
Screening COc1ccc(CNc2nc3c(c(=O)n(Cc4ccc(Cl)cc4)c(=O)n3C)n2C)cc1 returned HRas wt GTP bind inactive, Rab2A wt mod 78, Rac1 mut GTP inactive, Rac1 wt modul inactive, Rab7 wt GTP bind inactive and Cdc42 wt 79.
For COc1ccc(-c2csc(NC(=O)c3cccs3)c2C(=O)O)cc1OC the results were HRas wt GTP bind inactive, Rab2A wt mod inactive, Rac1 mut GTP inactive, Rac1 wt modul inactive, Rab7 wt GTP bind inactive and Cdc42 wt inactive.
